Laboratory results: PubChem BioAssay AID1159580 (chemical genetic matrix, 2015)
Values joined by “and” are separate entries in the source; they are usually repeats but may differ in a detail not shown here. Identical values can stand only once. Screen size: about 5,500 compounds; about 2,000 (36%) were called active. Roughly 18% stayed inconclusive and do not appear here. No stated cut-off is given here; in the data, active means normalized growth mostly below about 0.91 (no sharp cut-off); inconclusive means no clear call, values can overlap the other calls; inactive means mostly above about 0.92. The list shows a part of the results.

Assay: chemical genetic growth profiling, strain panel (AID 1159580);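 further: tested at 20 µM; growth read once vehicle control cultures reached saturation at 30 °C; 1 = growth at the plate median or of vehicle wells; lower values mean less growth of the strain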
Settings: S. cerevisiae deletion strains, growth OD

Measured: normalized growth

CC1Cc2ccccc2N1NC(=O)c1ccc(Cl)c(S(N)(=O)=O)c1 (centres undefined)
inactive: locus YAL013W, strain DEP1, active compounds read low 1.01 | locus YAL021C, strain ccr4, active compounds read low 1 | locus YAL026C, strain drs2, active compounds read low 1 | locus YAL030W, strain snc1, active compounds read low 0.998 | locus YBL061C, strain skt5, active compounds read low 0.999 | locus YBR009C, strain hhf1, active compounds read low 0.996 | locus YBR021W, strain FUR4, active compounds read low 1.01 | locus YBR023C, strain chs3, active compounds read low 1 | locus YBR171W, strain sec66, active compounds read low 0.997 | locus YBR229C, strain ROT2, active compounds read low 1.01 | locus YBR231C, strain swc5, active compounds read low 0.978 | locus YBR279W, strain paf1, active compounds read low 1 | locus YCL011C, strain gbp2, active compounds read low 1.01 | locus YCL016C, strain dcc1, active compounds read low 0.996 | locus YCL029C, strain bik1, active compounds read low 1.01 | locus YCL061C, strain MRC1, active compounds read low 1.01 | locus YCL069W, strain vba3, active compounds read low 0.991 | locus YCR088W, strain abp1, active compounds read low 1.01 | locus YDL005C, strain med2, active compounds read low 0.999 | locus YDL035C, strain GPR1, active compounds read low 1.02 | locus YDL040C, strain nat1, active compounds read low 0.997 | locus YDL074C, strain BRE1, active compounds read low 1.02 | locus YDL101C, strain DUN1, active compounds read low 1.01 | locus YDL134C, strain PPH21, active compounds read low 1.03 | locus YDL185W, strain tfp1, active compounds read low 0.989 | locus YDL192W, strain arf1, active compounds read low 0.999 | locus YDR001C, strain nth1, active compounds read low 1 | locus YDR069C, strain doa4, active compounds read low 1 | locus YDR101C, strain arx1, active compounds read low 1.02 | locus YDR137W, strain rgp1, active compounds read low 1.01 | locus YDR159W, strain sac3, active compounds read low 0.992 | locus YDR162C, strain NBP2, active compounds read low 1.01 | locus YDR195W, strain ref2 0.979 | locus YDR297W, strain sur2, active compounds read low 0.998 | locus YDR318W, strain mcm21, active compounds read low 0.991 | locus YDR334W, strain swr1, active compounds read low 1.01 | locus YDR335W, strain msn5, active compounds read low 1 | locus YDR388W, active compounds read low 1 | locus YDR392W, strain spt3, active compounds read low 0.973 | locus YDR502C, strain sam2, active compounds read low 1 | locus YEL003W, strain gim4, active compounds read low 1 | locus YEL037C, strain rad23, active compounds read low 1 | locus YEL061C, strain CIN8 (second series), active compounds read low 0.999 | locus YEL061C, strain CIN8, active compounds read low 1.01 | locus YER015W, strain faa2, active compounds read low 1.01 | locus YER016W, strain bim1, active compounds read low 0.995 | locus YER110C, active compounds read low 0.996 | locus YER111C, strain swi4, active compounds read low 1 | locus YER155C, strain BEM2 (second series), active compounds read low 1.01 | locus YER155C, strain BEM2, active compounds read low 1.01 | locus YER167W, strain BCK2, active compounds read low 1.01 | locus YFR010W, strain ubp6, active compounds read low 1 | locus YGL078C, strain dbp3, active compounds read low 1 | locus YGL086W, strain mad1, active compounds read low 1.01 | locus YGL167C, strain pmr1, active compounds read low 1 | locus YGL173C, strain kem1, active compounds read low 1.01 | locus YGL227W, strain vid30, active compounds read low 0.999 | locus YGL240W, strain doc1, active compounds read low 0.996 | locus YGL248W, strain PDE1, active compounds read low 1.01 | locus YGL253W, strain hxk2, active compounds read low 0.993 | locus YGR078C, strain PAC10, active compounds read low 1.01 | locus YGR135W, strain pre9, active compounds read low 0.972 | locus YGR229C, strain SMI1, active compounds read low 1.02 | locus YGR252W, strain gcn5, active compounds read low 0.938 | locus YHR013C, strain ard1, active compounds read low 1.02 | locus YHR027C, strain rpn1, active compounds read low 1.01 | locus YHR030C, strain SLT2, active compounds read low 1 and 0.987 | locus YHR079C, strain IRE1 (second series), active compounds read low 0.994 | locus YHR079C, strain IRE1, active compounds read low 0.989 | locus YHR094C, strain hxt1, active compounds read low 0.993 | locus YHR129C, strain ARP1, active compounds read low 1.01 | locus YHR142W, strain chs7, active compounds read low 0.994 | locus YHR200W, strain rpn10, active compounds read low 1.01 | locus YIL066C, strain RNR3, active compounds read low 1.02 | locus YIL073C, strain SPO22, active compounds read low 0.991 | locus YIL125W, strain kgd1, active compounds read low 0.995 | locus YIR030C, strain dcg1, active compounds read low 1 | locus YJL092W, strain hpr5, active compounds read low 0.994 | locus YJL095W, strain BCK1 (second series), active compounds read low 1 | locus YJL095W, strain BCK1, active compounds read low 1.01 and 0.979 | locus YJL115W, strain asf1, active compounds read low 1 | locus YJL129C, strain trk1, active compounds read low 0.989 | locus YJL134W, strain LCB3, active compounds read low 1.01 | locus YJL154C, strain vps35, active compounds read low 1 | locus YJL164C, strain tpk1, active compounds read low 0.998 | locus YJL166W, strain qcr8, active compounds read low 0.997 | locus YJL168C, strain set2, active compounds read low 1 | locus YJL187C, strain SWE1 (second series), active compounds read low 1.01 | locus YJL187C, strain SWE1, active compounds read low 0.999
